Assay outcomes as filed in PubChem BioAssay.
In the library only some 2% were active in any assay of this set; here they are far more common.
ABHD5-PLIN5 inh – ABHD5-PLIN5 protein interaction inhibition | Q00G26+Q8WTS1 | Split G. princeps luciferase complementation, luminescence, 4 h | inhibition, % at 4 µM | hit rate 0.78% among 360,000 | AID 602281;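 active means inhibition above the mean inhibition across every tested compound plus 3 SD, cut at about 22% in these data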
Beta2AR agonist – activates human beta-2 adrenergic receptor causing internalization | hit rate 0.43% among 340,000 | AID 504454 | Am2.2-beta2AR cells, FAP receptor internalization, flow cytometry | P07550 | response, % (test concentration not listed);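 active means response above a set limit, near 3 SD of response in nonfluorescent compounds, cut at about 42% in these data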
TLR4-MyD88 BLA – inhibitors of human TLR4-MyD88 binding; O00206+Q99836; inhibition, % at 8.4 µM; AID 861; HeLa CL3-4 TLR4/MyD88 BLA complementation, FRET ratio; hit rate 0.18% among 200,000; in the data active means inhibition above about 25%
Target sequence (O00206 whole entry, looked up): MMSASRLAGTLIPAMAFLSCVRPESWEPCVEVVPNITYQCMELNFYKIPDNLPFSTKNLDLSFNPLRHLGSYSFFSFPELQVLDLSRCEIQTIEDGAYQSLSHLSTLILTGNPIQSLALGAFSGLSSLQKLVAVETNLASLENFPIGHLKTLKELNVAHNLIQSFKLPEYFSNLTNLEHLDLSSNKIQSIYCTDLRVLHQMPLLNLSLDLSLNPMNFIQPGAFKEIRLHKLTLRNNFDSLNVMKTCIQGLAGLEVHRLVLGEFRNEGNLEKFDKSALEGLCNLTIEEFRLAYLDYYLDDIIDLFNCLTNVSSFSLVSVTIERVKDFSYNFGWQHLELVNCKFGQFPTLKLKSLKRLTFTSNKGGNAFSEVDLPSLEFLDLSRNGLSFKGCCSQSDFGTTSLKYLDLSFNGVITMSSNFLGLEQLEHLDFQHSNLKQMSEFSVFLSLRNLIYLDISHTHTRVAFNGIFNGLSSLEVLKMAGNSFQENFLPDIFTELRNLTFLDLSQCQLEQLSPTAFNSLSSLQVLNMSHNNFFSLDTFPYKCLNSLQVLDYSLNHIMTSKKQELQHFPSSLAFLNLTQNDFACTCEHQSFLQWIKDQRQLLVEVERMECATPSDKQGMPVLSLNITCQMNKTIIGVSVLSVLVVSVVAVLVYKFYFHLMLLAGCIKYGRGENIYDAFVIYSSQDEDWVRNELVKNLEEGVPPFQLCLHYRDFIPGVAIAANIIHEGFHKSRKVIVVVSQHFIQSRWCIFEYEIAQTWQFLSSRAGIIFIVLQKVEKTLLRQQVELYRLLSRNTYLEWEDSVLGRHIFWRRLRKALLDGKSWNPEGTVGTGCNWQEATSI
Target sequence (Q99836 whole entry, looked up): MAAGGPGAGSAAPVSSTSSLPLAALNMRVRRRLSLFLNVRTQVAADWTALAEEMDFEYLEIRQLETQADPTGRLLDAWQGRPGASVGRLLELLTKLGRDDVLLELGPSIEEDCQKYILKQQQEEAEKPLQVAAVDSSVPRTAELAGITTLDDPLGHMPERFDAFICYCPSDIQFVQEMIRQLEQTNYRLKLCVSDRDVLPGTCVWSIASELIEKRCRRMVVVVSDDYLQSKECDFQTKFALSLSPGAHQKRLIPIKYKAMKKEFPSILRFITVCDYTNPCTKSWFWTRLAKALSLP
TLR9-MyD88 block – inhibitors of human TLR9-MyD88 binding; Q9NR96+Q99836; CHO BLA complementation TLR9-MyD88, CCF4 FRET ratio; inhibition, % at 4.98 µM; hit rate 0.21% among 340,000;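 active means inhibition above the mean over all tested compounds plus 3 SD, cut at about 21% in these data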
NOD2 RIPK2 PPI – NOD2-RIPK2 protein interaction inhibition; inhibition, % at 4.98 µM; CHO BLA complementation NOD2-RIPK2, CCF4 ratio; hit rate 0.38% among 360,000; AID 624267; O43353; in the data active means inhibition above about 21%
Exocytosis inh – blocks lytic granule exocytosis | TALL-104 LAMP-1 surface exposure, flow cytometry; cells stimulated with thapsigargin and PMA | inhibition, % at 10 µM | hit rate 0.66% among 360,000;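 active means inhibition above about 55%, limit read from the data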
TLR4-MyD88 conf – TLR4-MyD88 interaction inhibition confirmed | inhibition, % at 8.4 µM | shares compounds with TLR4-MyD88 BLA | hit rate 50% among 350 | HeLa CL3-4 BLA complementation, CCF4 FRET ratio;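 active means mean inhibition across three repeat runs above about 25% carried over from the earlier screen, limit read from the data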
BLA inh HeLa – beta-lactamase inhibition flagged in TLR4-MyD88 counter-screen; inhibition, % at 8.4 µM; shares compounds with TLR4-MyD88 BLA; HeLa BLA reporter, CCF4 FRET ratio; AID 1237; hit rate 63% among 350;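 active means mean inhibition over three repeats above about 26% taken from the earlier screen, limit read from the data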;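 further: HeLa cells stably expressing beta-lactamase reporter as counterscreen for TLR4-MyD88 inhibitors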
Each line names hits and unclear results; the compound was inactive in the other large screens (follow-up assays come after a bar, where shown).

Cc1ccc(S(=O)(=O)N2C[C@]3(O)C[C@@H]4C(=O)N(c5ccccc5)C(=O)[C@@H]4C[C@]3(OC(=O)NCC3CCCCC3)C2)cc1	none (no result: Beta2AR agonist, TLR4-MyD88 BLA)
COC(=O)C[C@H]1CC[C@H](NC(=O)Nc2ccccc2OC)[C@@H](CO)O1	none (no result: Beta2AR agonist, TLR4-MyD88 BLA, TLR9-MyD88 block)
CNC(=O)c1sc(N2N=C3/C(=C/c4ccccc4)CCCC3C2c2ccccc2)nc1C (configuration not stated)	TLR4-MyD88 BLA 28 | TLR4-MyD88 conf inactive | BLA inh HeLa 54
CCCC1Cc2nc(N3CCCCC3)c(C#N)cc2CO1 (configuration not stated)	TLR4-MyD88 BLA 26 | TLR4-MyD88 conf inactive | BLA inh HeLa inactive
O=C(NC1(C(=O)O)CCCC1)c1ccccc1	none (no result: TLR4-MyD88 BLA)
O=[N+]([O-])c1ccc(N/N=C/c2cn(-c3ccccc3)nc2-c2ccccc2)cc1	TLR4-MyD88 BLA 38 | TLR4-MyD88 conf 38 | BLA inh HeLa 75
COc1ccc2nc(/C(C#N)=C\c3ccc(C(=O)O)cc3)[nH]c2c1	TLR4-MyD88 BLA 27 | TLR4-MyD88 conf inactive | BLA inh HeLa 27
CCOC1=C2[C@@H](CN(S(=O)(=O)c3ccc(C)cc3)[C@H]2c2ccccc2F)[C@H]2C(=O)N(c3ccccc3)C(=O)[C@H]2C1	none (no result: Beta2AR agonist, TLR4-MyD88 BLA, TLR9-MyD88 block)
Cc1n[nH]c(C)c1NC(=O)c1cc([N+](=O)[O-])ccc1Cl	TLR4-MyD88 BLA 27 | TLR4-MyD88 conf inactive | BLA inh HeLa inactive
O=C(Cn1cnc2c(OCc3ccccc3)ncnc21)NCCc1c[nH]c2ccccc12	none (no result: TLR4-MyD88 BLA)
COc1ccc(NC(=O)COC(=O)CNC(=O)c2cc(OC)c(OC)c(OC)c2)cc1	none
C=CCn1c(SCc2cccc3ccccc23)nnc1-c1cccnc1	none
CCCCCCn1c(=O)[nH]c2nc3cc(N)ccc3nc2c1=O	TLR4-MyD88 BLA 25 (no result: ABHD5-PLIN5 inh, Beta2AR agonist, TLR9-MyD88 block, NOD2 RIPK2 PPI, Exocytosis inh) | TLR4-MyD88 conf 30 | BLA inh HeLa 45
CC(=O)C1=NN(c2ccccc2)C(c2cccs2)N1c1ccccc1 (configuration not stated)	TLR4-MyD88 BLA 27 (no result: ABHD5-PLIN5 inh, Beta2AR agonist, TLR9-MyD88 block, NOD2 RIPK2 PPI, Exocytosis inh) | TLR4-MyD88 conf inactive | BLA inh HeLa inactive
CCc1nc2ccc(C(=O)Nc3ccc(C(N)=O)cc3)cn2c1N(CCC(C)C)CCN(C)C	none (no result: Beta2AR agonist, TLR4-MyD88 BLA, TLR9-MyD88 block)
COc1ccc(NC(=O)CSc2ccc3c4c(cccc24)C(=O)c2ccccc2-3)cc1	TLR4-MyD88 BLA 33 | TLR4-MyD88 conf inactive | BLA inh HeLa inactive
CCn1c(C)cc(C(=O)COC(=O)CNC(=O)c2ccco2)c1C	none (no result: Beta2AR agonist, TLR4-MyD88 BLA)
CN(C)CCNc1ncnc2c1ncn2[C@H]1CN(Cc2cccs2)C[C@@H](CO)O1	none (no result: Beta2AR agonist, TLR4-MyD88 BLA, TLR9-MyD88 block)
CC(=O)c1sc2nc(-c3cccs3)cc(C(F)(F)F)c2c1N	TLR4-MyD88 BLA 30 | TLR4-MyD88 conf inactive | BLA inh HeLa inactive
N=C1CCCC1C(=S)SCCC(N)=O (configuration not stated)	none (no result: Beta2AR agonist, TLR4-MyD88 BLA)
Cc1cc(F)ccc1C(O)c1ncc(-c2ccccc2Cl)[nH]1 (configuration not stated)	none (no result: Beta2AR agonist, TLR4-MyD88 BLA, TLR9-MyD88 block)
COc1ccc(S(=O)(=O)Nc2ccc3c(c2)C(=O)N([C@H](C)CO)C[C@H](C)[C@@H](CN(C)S(=O)(=O)c2cccs2)O3)cc1	none (no result: TLR4-MyD88 BLA)
CC(=O)c1cc(C)c(OC(=O)c2ccccc2)c(C)c1	none (no result: TLR4-MyD88 BLA)
CCCn1c(/C=C/c2ccccc2)nc2ccccc21	none
COCCCn1c(SCc2cccc(C(F)(F)F)c2)nc2cc(OC)c(OC)cc2c1=N	none
C[N+](C)(C)CCNC(=O)c1ccccc1	none (no result: Beta2AR agonist, TLR4-MyD88 BLA, TLR9-MyD88 block)
N#Cc1cccc(NC(=O)CSc2ccc3c4c(cccc24)C(=O)c2ccccc2-3)c1	TLR4-MyD88 BLA 54 | TLR4-MyD88 conf 36 | BLA inh HeLa 65
O=C(CCCc1ccccc1)c1ccc2c(c1)OCCO2	TLR4-MyD88 BLA 25 | TLR4-MyD88 conf inactive | BLA inh HeLa inactive
